A selection: hits, their analogues and other compounds. The true share with any hit is near 19%.
IL1B secr inh: inflammasome signaling inhibition, IL-1 beta readout | hit rate 4.7% among 360,000 | activity change, % at 57.5 µM | THP-1 LPS/ATP IL-1B secretion, AlphaLISA, 16 h; active compounds read low | AID 743279; in the data active = activity change below about -50%; inconclusive = mostly about -30% to -49%
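Secreted IL-1B measured by AlphaLISA bead assay after 16 h compound exposure of THP-1 cells; compounds (final up to 57.5 uM) added 1 h before LPS (250 ng/mL) and ATP (1.25 mM) stimulation; lower signal means less secretion.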
TDP1 cell noCPT: qHTS for Inhibitors of human tyrosyl-DNA phosphodiesterase 1 (TDP1): qHTS in cells in absence of CPT. DT40 Tdp1-/- hTDP1 cells, no CPT, ATP luminescence, 48 h. Potency, µM (series often up to 46.2 µM), without a hit: top-dose activity change, negative = growth inhibition, usual class: inhibitors. hit rate 15% among 420,000. AID 686978, 2013; note: potency is the fitted concentration of half-maximal effect; nearly all actives have a fitted effect of over 55% in size
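DT40 Tdp1-/-;hTDP1 cells, no CPT (DMSO vehicle only), 400 cells/well; compounds pin-transferred; ≥48 hr, 37 °C; CellTiter-Glo 30 min RT dark, luminescence read.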
HT1080-NT tox: kills 2HG-producing HT-1080-NT fibrosarcoma cells. HT-1080-NT fibrosarcoma viability, CellTiter-Glo ATP luminescence, 48 h. Potency, µM (series often up to 46.1 µM), inactives show at the highest dose activity, negative = less viability, most hits filed as cytotoxic. hit rate 1.6% among 360,000;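 note: NT is the 2HG producing partner of a matched IDH1 knockdown line; potency is the fitted concentration of half-maximal effect; 0% = DMSO-treated cells and -100% = media-only wells without cells; nearly all actives have a fitted effect of over 55% in size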
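Fibrosarcoma NT cells, 750 per well in 5% FBS RPMI, were exposed to compound for 48 hours. Viability: CellTiter-Glo luminescence.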
HT1080 IDH1KD tx: kills HT-1080 cells with IDH1 knockdown; HT-1080 IDH1 knockdown viability, ATP luminescence, 48 h; Potency, µM (doses to about 46.1 µM), inactives show at the top dose activity, negative = toxicity, usual class: cytotoxic; hit rate 2% among 360,000;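 note: potency is the fitted concentration of half-maximal effect; 0% = DMSO wells and -100% = cell-free medium wells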
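Viability of IDH1-knockdown HT-1080 fibrosarcoma cells was assessed by CellTiter-Glo after 48 h at 37 °C with titrated compound; concentration-effect curves were classified by fit quality and response size.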
uPA generation: blocks generation of uPA at the cell surface. cell surface uPA generation assay, qHTS. Potency, µM (series often up to 38.3 µM), without a hit: top-dose activity change, negative = inhibition, actives largely listed as inhibitors. hit rate 0.31% among 330,000. AID 540303; active = well fitted inhibition curve with a large enough effect; inconclusive = small, poorly fitted or top-dose-only effect; inactive = no such curve, though single readings can be large or run the other way; tested in mouse RAW 264.7 cells; note: potency is the fitted concentration of half-maximal effect; nearly all actives have a fitted effect of over 55% in size
TDP1 cell CPT: growth inhibition of DT40 Tdp1-/-;hTDP1 cells with camptothecin (screen for TDP1 inhibitors); chicken DT40 Tdp1-/-;hTDP1 cells + 20 nM CPT, ATP luminescence, 48 h; Potency, µM (series often up to 46.2 µM), inactives show top-dose activity change, negative = growth inhibition, most hits filed as inhibitors; hit rate 12% among 420,000; note: potency is the fitted concentration of half-maximal effect; nearly all actives have a fitted effect of over 55% in size
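Cell growth measured by CellTiter-Glo luminescence after a minimum 48 h, 37 C compound exposure with 20 nM CPT in Tdp1-knockout DT40 cells stably expressing hTDP1, seeded 400/well; qHTS titration format.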
* = called active by the depositor; ? = inconclusive; . = no result shown; [ ] = dose if it differs, or a comment. Unless noted, calls come from the whole dose curve; as a rule, active = well fitted curve in the direction sought with a large enough effect; inconclusive = small, poorly fitted or top-dose-only effect, or another doubt; inactive = no such curve, though single readings can be large; an effect the other way counts as inactive or inconclusive. Unless noted, % is set by controls: 0 for no effect and ±100 for the full control effect.

SMILES	IL1B secr inh	TDP1 cell noCPT	HT1080-NT tox	HT1080 IDH1KD tx	uPA generation	TDP1 cell CPT
COc1ccccc1NS(=O)(=O)c1cc(NC(=O)CNC(=O)c2ccc(C)s2)ccc1Cl	5	-75%	-1%	-2%	-5%	-76%
CSc1ccc(Cl)c(C(=O)N2CCOc3ccccc32)c1	49	16µM*	-17%	-11%	-18%	18µM*
Cc1nc2scc(C)n2c(=O)c1S(=O)(=O)NCC1CCN(Cc2ccc(F)cc2)CC1	41	14%	5%	12%	0%	2%
Cc1ccc(OCCOC(=O)c2cccc(S(=O)(=O)N3CC(C)OC(C)C3)c2)cc1 (configuration not stated)	-29	?	-9%	-17%	-15%	?
CCCCN(c1ccccc1)S(=O)(=O)c1cccc(C(=O)Nc2c(C)n(C)n(-c3ccccc3)c2=O)c1	0	?	-10%	?	1%	-42%
CC(=O)c1ccc(N2CCN(S(=O)(=O)c3csc(C(N)=O)c3)CC2)cc1	30	6%	-27%	?	-1%	-2%
O=C(NN=Cc1ccccc1O)C(O)(c1ccccc1)c1ccccc1	58	8.2µM*	-10%	?	-3%	23µM*
O=C(Nc1cc(Br)ccc1O)c1cc(-c2ccc3c(c2)OCO3)on1	5	-2%	16%	15%	1%	-2%
CN(C)CCNc1ccc2ncn3c4ccc(O)cc4c(=O)c1c23	-104*	0.023µM*	?	21µM*	-11%	0.052µM*
CC(=O)NC1=C(Nc2ccc(N(C)C)cc2)C(=O)c2ccccc2C1=O	30	?	?	13µM*	-18%	13µM*
COc1ccc(C(=O)N(C)CC2CCN(CCc3cccc(C(F)(F)F)c3)CC2)cc1C	-61*	?	-8%	1%	-28%	?
CC(C)(C)c1ccc(C2(C)NC(=O)NC2=O)cc1 (configuration not stated)	10	-19%	0%	-1%	5%	-5%
COc1ccc(C(=O)Oc2c(Sc3ccc(C)cc3)c(C)nn2C(C)(C)C)cc1OC	.	21µM*	.	.	.	?
Cc1ccc(-n2nnnc2CNC(=O)c2ccc([N+](=O)[O-])o2)cc1C	-102*	7.3µM*	-22%	?	?	13µM*
O=C(CN1C(=O)C2C3C=CC(C3)C2C1=O)OCC(=O)c1ccc(Cl)c([N+](=O)[O-])c1 (configuration not stated)	-78*	?	3%	-14%	-2%	21µM*
CCc1ccc(-c2nc(CN3CCCC(C(=O)NCc4ccccc4Cl)C3)c(C)o2)cc1 (configuration not stated)	.	4.6µM*	.	.	.	6.5µM*
Cc1cc(C(=O)CN2C(=O)C(=O)N(C3CCCC3)C2=O)c(C)n1CCc1ccccc1	7	?	-10%	-17%	6%	?
O=C(/C=C/c1ccccc1O)c1ccco1	-14	21µM*	?	?	-10%	18µM*
COc1ccc(S(=O)(=O)NC(=O)C2(C)CCN2C(=O)C2CC2)cc1 (configuration not stated)	18	-19%	21%	9%	.	3%
COc1ccc(CCNc2nc(=S)[nH]c3cc(OC)c(OC)cc23)cc1OC	15	?	-6%	1%	4%	-29%
CCCC[n+]1c(/C=C/c2ccc(N(C)C)cc2)sc2ccccc21	.	0.1µM*	.	.	.	0.025µM*
CCOc1ccccc1NC(=O)C(OC(=O)c1ccc(NC(=O)CC#N)cc1)c1ccccc1 (configuration not stated)	-6	?	-7%	-14%	2%	-26%
Cc1ccc(-n2nnnc2CNC(=O)c2cc(C(F)(F)F)cc(C(F)(F)F)c2)cc1C	.	16µM*	.	.	.	?
CCCn1c(=O)c(C(=O)Nc2ccccc2C)c(O)c2ccccc21	13	?	1%	25%	-3%	?
O=C(O)c1ccc2c(c1)N(Cc1ccc(F)cc1)C(=O)c1ccccc1S2	6	-19%	-9%	8%	4%	-1%
SMILES	IL1B secr inh	TDP1 cell noCPT	HT1080-NT tox	HT1080 IDH1KD tx	uPA generation	TDP1 cell CPT
COc1ccc(C(=O)NC(=S)NNC(=O)c2ccccc2C)cc1	27	?	?	?	0%	?
COc1ccc(S(=O)(=O)N2CCN(CC(=O)NC(C)c3cccs3)CC2)cc1 (configuration not stated)	-19	?	-2%	-2%	.	4%
Cc1nc(-c2ccc(S(=O)(=O)N3CCN(C(c4ccccc4)c4ccccc4)CC3)s2)cs1	-4	?	-3%	0%	6%	?
O=C(CC1C(=O)NCCN1C(=O)Nc1ccccc1)Nc1cc(Cl)cc(Cl)c1 (configuration not stated)	?	-1%	16µM*	26µM*	-25%	-3%
CN(C)c1ccnc2sc3c(NCC(O)CO)ncnc3c12 (configuration not stated)	-7	?	3%	0%	1%	-6%
Cc1ccc(OCCOc2ccc(Cl)cc2Cl)c([N+](=O)[O-])n1	-26	16µM*	0%	-3%	0%	?
COc1cccc(C(=O)Nc2cccc(C(C)=O)c2)c1	14	-4%	6%	3%	-8%	22%
O=C(NCc1cccnc1)C1CCN(C(=O)c2ccc(Cl)cc2Cl)CC1	1	-12%	1%	1%	-5%	-15%
O=c1c(-c2cc(F)cc(F)c2)nc2cnc(N3CCOCC3)nc2n1CCc1ccccc1	.	16%	.	.	.	-1%
COc1ccc(-c2c(C#N)c(SCC(=O)Nc3ccc(C)cc3)nc(C)c2C(=O)Nc2ccccc2)cc1	.	1%	.	.	.	4%
Cc1ccc(C)c(CC(=O)N2CCCCC2c2cc(C(=O)Nc3cccc(C#N)c3)no2)c1 (configuration not stated)	20	23µM*	?	?	.	23µM*

Bioassay records as filed in PubChem BioAssay.
